Measured values from PubChem BioAssay (NCI).
Compounds without any hit were thinned out: in the full panel of roughly 83,000, 20% have a hit.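 In brief: 96-well plates, 48 h treatment, single concentration, percent growth endpoint.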 Values without a mark were called inactive. Active and inactive are the calls of the source. The calls were made as follows: active = growth percent below 10; inactive = the rest.

What was measured:
Test in all cases: NCI-60 one-dose screen, 48 h (100 = growth as untreated, 0 = no growth, -100 = all killed)
[1] = system: HCT-15 colon; conditions: 10 µM unless noted
[2] = system: HT29 colon; conditions: 10 µM unless noted
[3] = system: SNB-75 CNS; conditions: 10 µM unless noted
[4] = system: SNB-19 CNS; conditions: 10 µM unless noted
[5] = system: U251 CNS; conditions: 10 µM unless noted
[6] = system: PC-3 prostate; conditions: 10 µM unless noted
[7] = system: SK-MEL-5 melanoma; conditions: 10 µM unless noted
[8] = system: UACC-62 melanoma; conditions: 10 µM unless noted
[9] = system: LOX IMVI melanoma; conditions: 10 µM unless noted
[10] = system: SK-MEL-28 melanoma; conditions: 10 µM unless noted
[11] = system: SK-MEL-2 melanoma; conditions: 10 µM unless noted
[12] = system: EKVX NSCLC; conditions: 10 µM unless noted
[13] = system: SN12C renal; conditions: 10 µM unless noted
[14] = system: UO-31 renal; conditions: 10 µM unless noted
[15] = system: ACHN renal; conditions: 10 µM unless noted
[16] = system: CAKI-1 renal; conditions: 10 µM
[17] = system: A498 renal; conditions: 10 µM unless noted
[18] = system: CCRF-CEM leukemia; conditions: 10 µM unless noted
[19] = system: MOLT-4 leukemia; conditions: 10 µM unless noted

Row | Structure (SMILES) | growth [1] | growth [2] | growth [3] | growth [4] | growth [5] | growth [6] | growth [7] | growth [8] | growth [9] | growth [10] | growth [11] | growth [12] | growth [13] | growth [14] | growth [15] | growth [16] | growth [17] | growth [18] | growth [19]
1 | Nc1ncnc2c1ncn2C1OC(COC(c2ccccc2)(c2ccccc2)c2ccccc2)C(O)C1O (centres undefined) | 98.2% | 82.8% | 76.2% | 96.5% | 99.5% | 88.7% | 92.3% | 95.6% | 91.4% | 96.2% | 87.7% | 91.6% | 93.7% | 80.5% | 47.9% | 57.7% | 103% | 46.1% | 78.8%
2 | Cc1cc(O[C@@H]2O[C@@H](C)[C@H](O)[C@@H](O)[C@H]2O)c2c3c(c(O[C@@H]4O[C@@H](C)[C@H](O)[C@@H](O)[C@H]4O)cc2c1)C(=O)c1c(O)cccc1C3=O | 87.9% | 72.4% | 52.2% | 94.3% | 82% | 56.7% | 67.8% | 65.6% | 74% | 90.8% | 90.4% | 76.7% | 54.2% | 11.7% | 47.2% | 60.3% | -53% (active) | 82.6% | 68.8%
3 | COc1ccccc1P(c1ccccc1OC)c1ccccc1OC | 104% | 92.2% | 98% | 75.7% | 95.7% | 80% | 88.6% | 90% | 85.4% | 117% | 99.1% | 91% | 113% | 86.1% | 98.3% | 86.2% | 79.4% | 130% | 105%
4 | O=S(=O)(Nc1cccc2cc(OS(=O)(=O)c3ccccc3)ccc12)c1ccccc1 | 34.4% | 19.2% | 49.6% | 78.2% | 48.5% | 59% | 53.4% | 61% | 55.4% | 66.4% | 66.9% | 64% | 70.1% | 59.7% | 85.1% | 71.4% | 48.6% | 61.9% | 43.3%
5 | COc1ccc(OCC(O)CN2CCN(c3ccc(Cl)cc3)CC2)cc1 (centres undefined) | 105% | 98.5% | 84.7% | 85.7% | 94.5% | 104% | 84.3% | 84.9% | 91.4% | 114% | 135% | 97.4% | 105% | 76% | 101% | 79.9% | 82.8% | 113% | 107%
6 | COC1=C(OC)C(=O)C=CC1=O | 108% | 95.4% | 110% | 108% | 107% | 92.7% | 111% | 94.1% | 100% | 120% | 112% | 121% | 103% | 89.1% | 103% | 115% | 120% | 46% | 12.6%
7 | O=C(Nc1cccc(-n2ccc3c(NC(=O)c4ccccc4)ncnc32)c1)Nc1ccc(Cl)c(C(F)(F)F)c1 | 34.1% | 26.6% | 44.4% | 46.5% | 31.7% | 22.7% | 19% | 39.5% | 24.7% | 49.4% | -8.08% (active) | 32.1% | 40.9% | 43.5% | 25.5% | 18.1% | 42.9% | 16.4% | 15.8%
8 | O=C(Nc1cccc(-n2ccc3c(NC(=O)c4ccccc4)nccc32)c1)Nc1cc(C(F)(F)F)cc(C(F)(F)F)c1 | 5.94% (active) | -16.3% (active) | 38.7% | 20.5% | 0.587% (active) | 11.1% | -82.1% (active) | 11.6% | 22.5% | 35.4% | -11.9% (active) | 19% | 12.7% | 12.1% | 8.65% (active) | 15.3% | 16.4% | -4.29% (active) | 7.11% (active)
9 | COc1ccc(-c2nnc(NC(=O)CN3CCN(c4cc5c(cc4F)c(=O)c(C(=O)O)cn5C4CC4)CC3)s2)cc1OC | 103% | 95.8% | 90.8% | 96.2% | 99.7% | 95.6% | 99.1% | 91.9% | 74.3% | 107% | 102% | 108% | 95.5% | 89.4% | 109% | 104% | 80.5% | 98.9% | 93%
10 | O=S1(=O)N(CCNc2nccc(-c3c(-c4cccc(O)c4)nc4sccn34)n2)CCN1Cc1ccccc1 | 55.7% | 37% | 70.4% | 113% | 69% | 63% | 30.6% | 20.7% | 28.6% | 60.2% | 19.2% | 90.9% | 64.1% | 43.8% | 41.1% | 39.4% | -20.9% (active) | 31.9% | 63.1%
11 | O=C(Nc1ccc(-n2ccc3c(NC(=O)c4ccccc4)nccc32)cc1)c1ccc(Cl)c(C(F)(F)F)c1 | -32.9% (active) | -3.9% (active) | 60.3% | 44.6% | -51.6% (active) | 42% | 27.1% | 40.6% | -28.8% (active) | 54.6% | 53.4% | 72.8% | 47.9% | 36.6% | 37.1% | 26.3% | 63.6% | -9.57% (active) | 8.54% (active)
12 | CCC(CC(C)C)Nc1ccc(NC(CC)CC(C)C)cc1 (centres undefined) | 92% | 88.8% | 96.8% | 97.8% | 75.3% | -11.1% (active) | 95.4% | 89.3% | 83.4% | 108% | 86.4% | 81.4% | 96.3% | 93% | 95.3% | 99.1% | 94.1% | 10.4% | 34.5%
13 | O=C(Nc1ccc(-n2cc(-c3ccncc3)c(-c3ccc(O)c(Cl)c3)n2)cc1)c1cc(C(F)(F)F)cc(C(F)(F)F)c1 | 34.6% | 51.7% | 63.9% | 66.2% | 43.8% | 35.8% | 60% | 71.2% | 42.4% | 68.8% | 68.8% | 66.3% | 64.4% | 50.8% | 54.2% | 54.4% | 76.7% | 31.1% | 28.3%
14 | O=C(NCCNc1nccc(-c2c(-c3cccc(O)c3)nc3sccn23)n1)c1ccccc1 | 88.4% | 65.4% | 54.4% | 91.1% | 61.9% | 68.5% | 40.2% | 0.903% (active) | 23.2% | 37.8% | 45.5% | 94.2% | 66.4% | 87.7% | 60.5% | 87.9% | 48% | 47.3% | 67.1%
15 | Oc1ccccc1/C=N/c1ccccn1 | 104% | 114% | 98% | 88% | 99% | 91.4% | 97% | 106% | 94.4% | 117% | 97.8% | 112% | 116% | 92.1% | 106% | 104% | 89.5% | 116% | 102%
16 | OC[C@@H](O)C(O[C@@H]1O[C@H](CO)[C@H](O)[C@H](O)[C@H]1O)[C@H](O)[C@@H](O)CO (some centres undefined) | 98.2% | 103% | 98.6% | 107% | 97.6% | 86.6% | 106% | 99.1% | 98.8% | 110% | 106% | 95.4% | 101% | 75.5% | 94.4% | 92.9% | 111% | 106% | 106%
